Assay outcomes: PubChem, The Scripps Research Institute Molecular Screening Center
An excerpt weighted towards active compounds, which were near 2.4% of everything screened.
CHO-K1 Ca ag – nonselective activator or artifact in parental CHO-K1 cells. Fluo-8 calcium fluorescence; scaled to maximal ATP response, vehicle zero. activation, % at 3 µM. 0.48% of 360,000 active; in the data active means activation above about 15%;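 further: untransfected CHO-K1 host cells lacking M1 receptor as counterscreen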
M1 ag – activates human CHRM1 receptor; CHO-K1 hM1, Fluo-8 calcium fluorescence, agonist mode; 0% DMSO, 100% acetylcholine EC100; activation, % at 3 µM; 0.33% of 360,000 active;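 active means activation above the run's mean compound activation plus 3 SD, cut at about 16% in these data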;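 further: peak over basal fluorescence ratio within a 140 s kinetic read after compound addition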
Target sequence (P11229 whole entry, looked up): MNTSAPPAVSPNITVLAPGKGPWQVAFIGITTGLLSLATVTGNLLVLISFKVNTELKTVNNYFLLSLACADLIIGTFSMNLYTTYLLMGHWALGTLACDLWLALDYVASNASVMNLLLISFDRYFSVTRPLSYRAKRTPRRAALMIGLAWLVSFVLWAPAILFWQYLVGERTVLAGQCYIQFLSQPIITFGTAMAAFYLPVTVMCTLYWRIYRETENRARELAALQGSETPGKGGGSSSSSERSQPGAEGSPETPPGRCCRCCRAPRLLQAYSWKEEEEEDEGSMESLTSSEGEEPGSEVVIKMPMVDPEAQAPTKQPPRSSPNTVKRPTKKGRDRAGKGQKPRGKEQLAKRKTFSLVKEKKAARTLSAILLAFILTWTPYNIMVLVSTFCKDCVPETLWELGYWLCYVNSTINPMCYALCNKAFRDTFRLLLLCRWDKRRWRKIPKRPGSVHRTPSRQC
M1 PAM parental – nonselective activator or artifact in parental CHO-K1 calcium assay; ATP EC20, Fluo-8 calcium fluorescence; 0% at ATP EC20, 100% at ATP max; activation, % at 3 µM; 0.02% of 360,000 active;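 active means activation above the run cutoff, the mean activation of all test compounds plus 3 SD, cut at about 40% in these data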;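 further: peak over basal fluorescence ratio in a 140 s read after ATP addition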
M1 PAM – human CHRM1 positive allosteric modulation | P11229 | CHO-K1 hM1, Fluo-8 calcium fluorescence, ACh EC20; 0% = ACh EC20, 100% = maximal ACh | activation, % at 3 µM | 0.088% of 360,000 active; in the data active means activation above about 19%, passing the limit was not always enough
CHRM1 antagonist – antagonists of human M1 muscarinic receptor; inhibition, % at 3 µM; 1.3% of 360,000 active; CHO-K1 hM1, Fluo-8 calcium fluorescence, ACh EC80 antagonist; P11229; AID 588852;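 active means percent inhibition above its own plate's cutoff, namely the mean of that plate's compound wells plus 3 SD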;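 further: peak over basal fluorescence ratio during 140 s after agonist addition; 0% = ACh EC80 plus DMSO and 100% = DMSO alone without agonist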
CHO-K1 Ca antag – M1 antagonist counterscreen hit in parental CHO-K1 cells; ATP-induced calcium, Fluo-8 fluorescence; inhibition, % at 3 µM; 0.6% of 360,000 active;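 active means inhibition above a per-plate cutoff, the plate's mean sample inhibition plus 3 SD, cut at about 24% in these data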;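 further: 0% = DMSO plus EC80 ATP and 100% = DMSO alone without ATP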
* = called active by the depositor; / = not tested or not shown.

SMILES | CHO-K1 Ca ag | M1 ag | M1 PAM parental | M1 PAM | CHRM1 antagonist | CHO-K1 Ca antag
O=C(COC(=O)/C=C/c1ccc(S(=O)(=O)N2CCc3ccccc32)cc1)NC1CCS(=O)(=O)C1 (stereo not drawn) | 1.0 | -8.2 | -0.7 | 5.1 | 4.5 | 16.5
Clc1ccc(C(CCN2CCCC2)Cc2ccccc2)cc1 (stereo not drawn) | 1.9 | -11.1 | 3.6 | -34.8 | 84.2* | -7.1
Cc1ccc(CNC(=O)c2ccc(F)c(S(=O)(=O)N3CCOCC3)c2)cc1 | 0.2 | -1.2 | -6.3 | 4.2 | 1.9 | 12.5
COC(=O)c1[nH]c2ccccc2c1NC(=O)CN1CCCCCC1 | 0.9 | -3.2 | 15.2 | -1.0 | 7.2 | -8.1
Cc1c(OCC(=O)N(C)C)ccc2c3c(c(=O)oc12)CCCCC3 | 0.7 | -9.2 | -12.8 | -12.8 | 12.5 | 25.2*
CCN(C(=O)CCCCC(=O)N(CC)c1ccccc1)c1ccccc1 | 0.7 | -2.2 | -11.4 | 5.4 | -0.9 | -1.1
CCNC(=O)c1ccc(C23CC4CC(CC(C4)C2)C3)o1 | 15.4* | -3.4 | 9.2 | 7.5 | -10.0 | -1.7
CCOC(=O)c1ccc(NC(=O)N2CCN(c3cccc(OC)c3)CC2)cc1 | 12.5 | -0.8 | 1.9 | -7.0 | 44.4* | -2.6
CCOc1ccc(S(=O)(=O)Nc2nc3ccccc3nc2-n2ccc(=NC(=O)c3ccccc3C)cc2)cc1 | 23.9* | 21.4* | -4.2 | -9.4 | 25.8 | 25.4*
CCOc1ccc2[nH]c(=O)c(C(c3nnnn3C3CCCCC3)N3CCN(C)CC3)cc2c1 (stereo not drawn) | 0.3 | -4.6 | -5.1 | -3.2 | 14.5 | 5.9
CCC(C)N1CCN(C(=O)C2CCN(S(=O)(=O)c3c(C)noc3/C=C/c3ccco3)CC2)CC1 (stereo not drawn) | -0.6 | -6.3 | -18.1 | -23.9 | 79.6* | 10.2
CC1=C(C(=O)N(C)C)CC(CC(=O)NCCN2CCOCC2)C(=O)N1Cc1ccc(F)cc1 (stereo not drawn) | 0.1 | -1.1 | 1.7 | 5.9 | -12.2 | 1.8
CN1CCN(c2nnc(-c3ccccc3)c(-c3ccccc3)n2)CC1 | 0.1 | -8.7 | -12.9 | -20.2 | 38.7* | 5.7
c1ccc(NC2=NCCN2CC2CCCCCC2)cc1 | 0.4 | -12.5 | 1.9 | 1.3 | 0.1 | -3.0
COc1cc(NC(=O)c2cccs2)c(C(=O)OCC(=O)c2cc(C)n(-c3ccc(F)cc3)c2C)cc1OC | 17.1* | -4.4 | 11.8 | 5.4 | 6.6 | 7.9
Cc1ccc2cccc(NC(=S)NC(=O)c3c(Br)cnn3C)c2n1 | 0.0 | -1.5 | -8.2 | -7.0 | 18.7 | 25.7*
Cc1ccc(NC(=S)NCc2ccc(Cl)cc2)c(OC(F)F)c1 | 6.0 | -1.1 | -3.1 | -20.6 | 34.1* | 19.1
CCSc1ncc(Cl)c(C(=O)Nc2ccc(S(=O)(=O)Nc3onc(C)c3C)cc2)n1 | -0.1 | 3.7 | -8.7 | 21.9* | -10.5 | 5.7
O=C(OCCN1C(=O)c2cccc3c(N4CCOCC4)ccc(c23)C1=O)c1ccccc1Cl | 17.9* | 15.2 | -6.7 | -24.2 | 43.7* | 23.3
OC1CC2CCC(C1)N2CCCN1c2ccccc2Sc2ccc(Cl)cc21 (stereo not drawn) | 11.1 | 1.5 | 2.8 | -27.2 | 67.4* | 0.5
COCCn1c2nc(=O)n(-c3ccccc3)c(=O)c-2nc2ccccc21 | 72.7* | 56.3* | 7.6 | -21.9 | 18.3 | 9.7
CCN(CC)CCCNC(=O)CC1Oc2ccc(C)cc2NC1=O (stereo not drawn) | 0.3 | -13.9 | 1.6 | -14.4 | 8.0 | -2.2
CCN1CCN(Cc2ccc(NC(=O)CC3Oc4ccc(C)cc4NC3=O)cc2)CC1 (stereo not drawn) | -0.2 | -13.9 | 0.9 | -32.7 | 40.4* | 5.9
CCOc1ccc(S(=O)(=O)N2CCCCC2)cc1NC(=O)CCNC(=O)c1ccco1 | 1.3 | -3.0 | 7.9 | 5.2 | -5.6 | -11.8
CCN1CCN(S(=O)(=O)c2cc(OC)ccc2OC)CC1 | 0.3 | -4.2 | -11.7 | -5.2 | 9.6 | 19.8
SMILES | CHO-K1 Ca ag | M1 ag | M1 PAM parental | M1 PAM | CHRM1 antagonist | CHO-K1 Ca antag
O=C(O)c1ccc2c(c1)C(=O)N(c1cccc(-c3nc4ccccc4s3)c1)C2=O | -0.5 | -4.0 | -6.0 | 2.2 | -5.9 | 24.3*
Cc1cccc(/C(N)=N/OC(=O)CCc2ccccc2)c1 | -0.1 | -5.3 | 6.5 | -23.1 | 31.5* | -12.1
CN(C)S(=O)(=O)c1ccc2oc(SCC(N)=O)nc2c1 | 0.4 | -1.2 | -6.8 | 8.4 | -9.1 | 5.0
CC1CC(C)CN(CCCCOc2ccc([N+](=O)[O-])cc2)C1 (stereo not drawn) | 0.8 | -8.1 | 21.3 | -24.1 | 24.0* | -10.3
Cc1ccc(NC(=O)CN2CCN(C(=O)c3ccco3)CC2)cc1 | 1.7 | -5.8 | 17.1 | 3.2 | -8.1 | -22.2
Fc1ccc(CNc2ncnc3cc(Cl)ccc23)cc1 | 16.0* | -0.9 | 2.5 | -12.7 | 8.9 | 1.9
COc1ccc(CC(=O)NC(C)c2nnc(SCC(=O)Nc3nc(C)cs3)n2C)cc1 (stereo not drawn) | -0.1 | -3.8 | -6.4 | 8.8 | 4.9 | 30.6*
COc1cc(C=NNc2nc3c([nH]2)c(=O)n(C)c(=O)n3C)ccc1O | -0.3 | -2.4 | 4.4 | -2.0 | -0.5 | -12.3
CN(C(=O)COC(=O)C1CCN(S(=O)(=O)c2ccc3c(c2)OCCO3)CC1)C1CCCCC1 | 0.4 | -5.8 | -20.3 | -5.1 | 17.4 | 26.5*
CCOC(=O)c1ccc(N(CCC2CO2)S(=O)(=O)c2ccc(C)cc2)cc1 (stereo not drawn) | -0.2 | 1.0 | -0.2 | 17.4 | -8.5 | 1.7
COCCCN1CC(=O)N2C(c3ccccc3)c3[nH]c4ccccc4c3C[C@H]2C1=O (stereo partly drawn) | 0.9 | -8.0 | -10.2 | 3.1 | -9.3 | -10.8
CC(C)(O)c1ccc2c(c1)CCC1C(C)(C(=O)O)CCCC21C (stereo not drawn) | -0.1 | -2.0 | -3.8 | 1.8 | -1.0 | 18.9
CC(C)C[C@H](NC(=O)[C@@H]1Cc2ccccc2CN1)C(=O)Nc1ccc(C(C)C)cc1 | 2.2 | -4.3 | 1.6 | 5.6 | -9.6 | -10.1
O=C1NC(Cc2ccc(O)cc2)c2nc3ccccc3c(=O)n2-c2ncccc21 (stereo not drawn) | 0.5 | 5.2 | -7.3 | 6.7 | 2.5 | 13.0
COc1ccccc1C(CNC(=O)c1cccc(NS(=O)(=O)c2ccc(C)c(F)c2)c1)N1CCCC1 (stereo not drawn) | 1.4 | -7.5 | -10.9 | -26.2 | 84.0* | -7.7
Cc1ccc(C)c(N2CCN(C(=O)c3ccc(CS(=O)(=O)c4ccccc4C)o3)CC2)c1 | 3.3 | -0.6 | -8.4 | -3.8 | 18.3 | 24.6*
COCCn1c(SCC(=O)NNC(=O)Cc2ccccc2)nc2ccccc2c1=O | -0.2 | -2.6 | -6.5 | 8.8 | -6.1 | 24.5*
O=C(COC(=O)c1cccc(Br)c1)NC1CCCCCCC1 | -0.1 | -6.1 | -7.4 | -9.5 | 15.8 | 4.5
CCOC(=O)C1(CCOc2ccccc2)CCN(Cc2ccc(C(=O)OC)cc2)CC1 | 2.5 | -3.5 | -2.8 | -23.1 | 42.1* | 0.8
CCOC(=O)C1(Cc2ccccc2)CCCCCC1=O (stereo not drawn) | -0.9 | -4.3 | 5.3 | -3.6 | -4.4 | 5.0
